Potency data for eight compounds are collected here from PubChem BioAssay (Tox21).

SMILES strings stand for the structures. Records with an inconclusive call do not appear. Activity calls are given as the source filed them. Unless noted, calls come from the whole dose curve; as a rule, active = well fitted curve in the direction sought with a large enough effect in the repeat runs; inconclusive = weak or mixed curves; inactive = no such curve, though single readings can be large; an effect the other way counts as inactive or inconclusive.

A short description of test [1]: qHTS RealTime-Glo MT Cell Viability Assay in HEK293 cells - 0 hour (AID 1224880). Note: nearly all actives have a fitted effect of over 45% in size. Note: potency is the fitted concentration of half-maximal effect. In outline:
(§1)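 Kinetic, non-lysing viability readout. Seed HEK293 (600/well) with reagent, incubate 5 h at 37 C/5% CO2, pin 23 nL compound in DMSO, incubate at 37 C, read luminescence at 0, 8, 16, 24, 32, 40 h.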
(Quantitative high-throughput screening tests each substance at several concentrations.)

Test [2] is described as follows: A CellTox Green Cytotoxicity Assay to monitor cytotoxicity in HEK293 cells - 32 hour (AID 1224881). Note: nearly all actives have a fitted effect of over 40% in size. The method in brief: (§2)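 Real-time, in one plate: 600 HEK293 cells/well with dead-cell DNA dye, pinned compound after 5 h, 37 C incubation over 40 h; viable cells give no appreciable fluorescence.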
Test [3] in a line: A CellTox Green Cytotoxicity Assay to monitor cytotoxicity in HepG2 cells - 0 hour (AID 1224882). Note: nearly all actives have a fitted effect of over 35% in size. The method in brief:
(§3)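 Cytotoxicity was tracked as dead-cell DNA fluorescence in HepG2 cells treated with test compounds at 37 C; each time-point value comes from one kinetic series spanning 0, 8, 16, 24, 32 and 40 h.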

Test [4] is described as follows: A CellTox Green Cytotoxicity Assay to monitor cytotoxicity in HepG2 cells - 32 hour (AID 1224883). Note: nearly all actives have a fitted effect of over 50% in size. The method in brief: as §3
Test [5] can be described thus: A CellTox Green Cytotoxicity Assay to monitor cytotoxicity in HEK293 cells - 8 hour (AID 1224884). Note: nearly all actives have a fitted effect of over 35% in size. In outline:
as §2

A short description of test [6]: qHTS RealTime-Glo MT Cell Viability Assay in HepG2 cells - 16 hour (AID 1224885). Note: nearly all actives have a fitted effect of over 50% in size. In outline:
(§4)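 Luminescence read-out: viable HepG2 cells reduce a prosubstrate to a NanoLuc substrate, giving a signal proportional to live cell number. Reads taken at 0, 8, 16, 24, 32 and 40 h of compound exposure at 37 C.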

A short description of test [7]: qHTS RealTime-Glo MT Cell Viability Assay in HEK293 cells - 24 hour (AID 1224886). Note: top concentration of the series differs between compounds; nearly all actives have a fitted effect of over 50% in size. In outline: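 Nonlytic real-time viability readout: viable cells convert prosubstrate to NanoLuc substrate, giving luminescence proportional to live cell number. HEK293, 600 cells/well, compound added after 5 h, continuous culture at 37 C.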
Test [8] is described as follows: A CellTox Green Cytotoxicity Assay to monitor cytotoxicity in HEK293 cells - 16 hour (AID 1224888). Note: nearly all actives have a fitted effect of over 35% in size. In outline:
as §2

The nature of test [9]: qHTS RealTime-Glo MT Cell Viability Assay in HepG2 cells - 0 hour (AID 1224889). Note: nearly all actives have a fitted effect of over 50% in size. Note: potency is the fitted concentration of half-maximal effect. The method in brief:
as §4

Test [10] in a line: A CellTox Green Cytotoxicity Assay to monitor cytotoxicity in HepG2 cells - 8 hour (AID 1224890). Note: nearly all actives have a fitted effect of over 45% in size. The method in brief:
as §3

Test [11] is described as follows: qHTS assay to identify small molecule antagonists of the androgen receptor (AR) signaling pathway using the MDA cell line in the presence of 0.5 nM R1881 - cell viability counter screen (AID 1259242). Note: nearly all actives have a fitted effect of over 45% in size. The method in brief:
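Cells seeded at 3,000/well and allowed 5 hr at 37C, 0% CO2 before compound transfer and R1881 (0.5 nM final) addition; 16 hr later, live-cell protease fluorescence indicated cytotoxicity.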

Test [12] deals with Estrogen receptor (Homo sapiens) (UniProt P03372). Briefly: qHTS assay to identify small molecule antagonists of the estrogen receptor alpha (ER-alpha) signaling pathway using the BG1 cell line in the presence of 0.1 nM 17-beta-estradiol (AID 1259244). Note: nearly all actives have a fitted effect of over 50% in size. The method in brief:
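Luciferase signal from VM7Luc4E2 ERE-reporter cells, co-dosed with test compound and 0.1 nM final 17beta-estradiol for 22 h, read with ONE-Glo.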

The nature of test [13]: qHTS assay to identify small molecule phospholipidosis (PLD) inducers (AID 1259344; active = well fitted curve in the direction sought with a large enough effect; an effect the other way counts as inactive or inconclusive). In outline:
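After 4 h attachment on collagen I, HepG2 cells were dosed with compound alongside LipidTOX Red, kept 24 h at 37 C, fixed, and imaged for lamellar phospholipid pits.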

Test [14] in a line: qHTS assay to identify small molecule HDAC inhibitors (AID 1259364). Note: potency is the fitted concentration of half-maximal effect.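 Note: wild-type HCT-116 cells with endogenous class I/II HDAC activity; nearly all actives have a fitted effect of over 45% in size.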 In outline: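 HCT-116 wt cells, 1,500/well, overnight attach. Compounds (DMSO) 2 h, 37 °C. HDAC-Glo I/II, 30 min RT. Luminescence.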
A short description of test [15]: qHTS assay to identify small molecule HDAC inhibitors - cell viability counter screen (AID 1259365). In outline:
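Following a 2hr exposure of overnight-plated wild-type HCT-116 cells to DMSO-delivered compounds, CellTiter-Glo was added and luminescence recorded after 30min at room temperature.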

The nature of test [16]: qHTS assay to identify small molecule agonists of the sonic hedgehog signaling (Shh) pathway - cell viability counter screen (AID 1259366). Note: nearly all actives have a fitted effect of over 50% in size. In outline:
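After a 4hr attachment at 37C, NIH/3T3 cells bearing an integrated Gli1-driven luciferase reporter were dosed with compounds. Treatment lasted 24hr, with the final hour including CellTiter-Fluor for a fluorescence viability measurement.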

Test [17] is described as follows: qHTS assay to identify small molecule antagonists of the sonic hedgehog signaling (Shh) pathway - cell viability counter screen (AID 1259367). Note: nearly all actives have a fitted effect of over 55% in size. In outline: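 Conditioned medium drove Shh signaling in 3T3 Gli1-Luc cells exposed to compounds at 37C and 5% CO2. Viability was determined from CellTiter-Fluor fluorescence, with reagent incubated 1 hr after 23 hr of treatment.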

A short description of test [18]: qHTS assay to identify small molecule antagonists of the estrogen receptor alpha (ER-alpha) signaling pathway using the BG1 cell line in the presence of 0.1 nM 17-beta-estradiol - cell viability counter screen (AID 1259241). Note: nearly all actives have a fitted effect of over 40% in size. In outline:
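Measures cytotoxicity alongside the ER-alpha antagonist readout: VM7Luc4E2 cells, charcoal-stripped serum, 0.1 nM 17beta-estradiol final, 22 hr compound incubation at 37C, CellTiter-Fluor fluorescence.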

Test [19] is described as follows: qHTS RealTime-Glo MT Cell Viability Assay in HEK293 cells - 8 hour (AID 1224887). The method in brief:
as §1

Estrogen receptor (Homo sapiens), sequence (P03372 whole entry, looked up): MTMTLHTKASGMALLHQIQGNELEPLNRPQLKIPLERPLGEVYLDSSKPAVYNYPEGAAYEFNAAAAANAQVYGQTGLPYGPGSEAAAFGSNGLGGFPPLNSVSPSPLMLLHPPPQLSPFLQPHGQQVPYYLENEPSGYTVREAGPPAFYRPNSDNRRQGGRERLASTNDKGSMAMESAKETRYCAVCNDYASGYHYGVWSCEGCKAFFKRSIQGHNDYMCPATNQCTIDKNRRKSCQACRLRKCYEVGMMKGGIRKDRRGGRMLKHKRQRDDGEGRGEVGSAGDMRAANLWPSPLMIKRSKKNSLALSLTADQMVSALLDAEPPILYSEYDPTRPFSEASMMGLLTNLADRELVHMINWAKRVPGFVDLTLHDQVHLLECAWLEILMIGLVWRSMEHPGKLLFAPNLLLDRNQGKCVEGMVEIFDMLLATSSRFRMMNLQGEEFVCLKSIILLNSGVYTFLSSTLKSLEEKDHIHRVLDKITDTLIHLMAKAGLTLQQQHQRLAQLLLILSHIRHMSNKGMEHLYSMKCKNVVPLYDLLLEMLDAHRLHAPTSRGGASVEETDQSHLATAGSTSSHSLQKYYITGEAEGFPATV

Regarding `COc1ccc(-c2cc(=S)ss2)cc1`, the Potency result in [1], in test [2], in test [3], in test [4], in test [5] and in [6] was “inactive” in each case. Moreover, the Potency entry in test [7], in test [8], in [9], in [10], in [11] and in test [12] was “inactive” throughout. In addition, the Potency result in test [13], in [15], in [16] and in test [17] was “inactive” in each case. For the same compound, the Potency in test [14] was 11.9 µM (active).

`O=C(Nc1ccc(C(=O)O)c(O)c1)c1ccccc1`: the Potency result in [1], in [2], in [3], in test [4], in test [5] and in test [6] was “inactive” throughout. For the same compound, the Potency entry in test [8], in test [9], in [10], in test [18], in test [11] and in [12] was “inactive” in each case. Besides, the Potency entry in [13], in test [15], in [16] and in [17] was “inactive” each time.

For `CC(C)(C(=O)c1cccnc1)c1cccnc1`, the Potency result in test [1], in [2], in [3], in test [4], in test [5] and in test [6] was “inactive” each time. For the same compound, the Potency result in [8], in test [9], in [10], in test [18], in test [11] and in test [12] was “inactive” each time. Besides, the Potency result in test [13], in [14], in [15], in [16] and in [17] was “inactive” in each case.

On to `O=C(NS(=O)(=O)/C=C/c1ccccc1)c1ccc(F)cc1Cl`, for which the results for the Potency in test [1] and in test [9] were 12.3 µM (active) and 19.5 µM (active), respectively. The Potency entry in test [2], in test [3], in test [5], in test [6], in test [7] and in test [8] was “inactive” in each case. The Potency entry in test [10], in test [18], in [11], in [12], in test [14] and in test [15] was “inactive” each time. Moreover, in test [16], the Potency result was “inactive”.

Regarding `C=C(C)c1ccccc1`, the Potency result in [1], in test [2], in test [3], in [5], in test [6] and in [7] was “inactive” in each case. For the same compound, the Potency result in test [8], in [9], in test [10], in [18], in [11] and in test [14] was “inactive” throughout. The Potency result in test [15], in [16] and in test [17] was “inactive” in each case.

In the case of `CNCc1ccc(NC(=O)c2c[nH]c3c2C(=O)CCC3)cc1`, the Potency result in test [1], in test [2], in [3], in [4], in test [5] and in [6] was “inactive” in each case. Further, the Potency result in [8], in [9], in [10], in test [18], in test [11] and in [14] was “inactive” each time. Moreover, the Potency result in test [15], in test [16] and in [17] was “inactive” each time.

`c1ccc(CNc2ncnc3c2ncn3C2CCCCO2)cc1` (stereo not drawn): the Potency result in [1], in test [2], in test [3], in test [4], in test [5] and in test [6] was “inactive” throughout. Further, the Potency result in [8], in [9], in [10], in test [18], in [11] and in [15] was “inactive” in each case. In addition, the Potency result in test [16] is “inactive”.

On to `CC(C)(O)c1coc(S(=O)(=O)NC(=O)Nc2c3c(cc4c2CCC4)CCC3)c1`, for which the Potency result in test [1], in test [2], in [3], in [5], in test [6] and in test [7] was “inactive” in each case. In addition, the Potency result in test [19], in test [8], in [9], in test [10], in test [18] and in test [11] was “inactive” throughout. The Potency result in [14], in [15] and in test [16] was “inactive” throughout.
